Measured potencies and affinities stand elsewhere. Active and inactive are the calls of the source.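 The calls were made as follows: active = compounds whose curve fit is tight, with span above 25% and half-effect concentration below 10 µM; inactive = the rest.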
Molecular target: Beta-adrenergic receptor kinase 1 (Homo sapiens) (UniProt P25098)
Experiment: aptamer displacement from bead-bound GRK2 – biochemical, cherry pick 1, bead flow cytometry, dose response (AID 504500)
Conditions: bead-bound biotinylated GRK2, FAM-aptamer displacement; series mostly up to 33 µM

Beta-adrenergic receptor kinase 1 (Homo sapiens), sequence (P25098 whole entry, looked up): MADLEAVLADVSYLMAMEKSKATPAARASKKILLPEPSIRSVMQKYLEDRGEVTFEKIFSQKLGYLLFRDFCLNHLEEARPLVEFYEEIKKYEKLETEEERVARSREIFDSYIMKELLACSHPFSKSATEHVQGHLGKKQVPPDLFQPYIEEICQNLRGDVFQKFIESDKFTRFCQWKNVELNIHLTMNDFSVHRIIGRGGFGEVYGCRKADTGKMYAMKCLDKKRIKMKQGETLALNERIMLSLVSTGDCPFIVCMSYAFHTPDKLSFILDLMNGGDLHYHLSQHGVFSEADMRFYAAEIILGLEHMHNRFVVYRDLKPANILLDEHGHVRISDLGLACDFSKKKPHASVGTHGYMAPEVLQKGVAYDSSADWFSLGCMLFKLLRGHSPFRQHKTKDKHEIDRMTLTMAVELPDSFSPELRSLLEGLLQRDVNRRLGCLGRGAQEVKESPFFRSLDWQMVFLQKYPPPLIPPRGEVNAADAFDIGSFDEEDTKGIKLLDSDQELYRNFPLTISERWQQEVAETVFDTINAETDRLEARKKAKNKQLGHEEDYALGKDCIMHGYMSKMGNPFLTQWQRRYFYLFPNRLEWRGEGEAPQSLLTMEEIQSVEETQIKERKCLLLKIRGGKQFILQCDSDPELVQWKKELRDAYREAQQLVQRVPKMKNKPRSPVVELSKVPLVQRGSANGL

Structure (SMILES)	outcome
O=C(CCS(=O)(=O)c1ccc(Br)cc1)NCCc1ccccc1	inactive
Cc1ccc(CCNC(=O)CCS(=O)(=O)c2ccc(Br)cc2)cc1	inactive
COC(=O)c1ccc(NC(=O)CCS(=O)(=O)c2ccc(Br)cc2)cc1	inactive
COC(=O)c1ccccc1NC(=O)CCS(=O)(=O)c1ccc(Br)s1	inactive
CCOC(=O)c1sc(NCc2ccco2)c(-c2nc3ccccc3s2)c1N	inactive
CNC(=O)c1[nH]cnc1C(=O)Nc1cccc(Cl)c1	inactive
Cc1cc2ccccc2n1CCNC(=O)C(C)Oc1ccccc1 (stereo unspecified)	inactive
COc1ccc(CCNC(=O)CCS(=O)(=O)c2ccc(Br)cc2)cc1OC	inactive
CCOc1ccc(CCNC(=O)CCS(=O)(=O)c2ccc(Br)cc2)cc1OCC	inactive
O=C(Nc1cccc(-c2ccc(N3CCOCC3)nn2)c1)c1ccccc1	inactive
COc1ccc(NC(=O)CCS(=O)(=O)c2ccc(Br)s2)cc1	inactive
O=C(CCS(=O)(=O)c1ccc(Br)cc1)NCc1cccs1	inactive
CCN1/C(=C/c2ccc3ccc(C)cc3[n+]2CC)Sc2ccccc21	inactive
O=C(O)C1C2C=CC(CC2)C1C(=O)O (stereo unspecified)	inactive
COc1ccc(N2CCN(C(CNS(=O)(=O)c3ccccc3)c3ccccc3)CC2)cc1 (stereo unspecified)	inactive
O=C(/C=C/c1ccco1)OCC(=O)N1CCCCC1	inactive

Structure (SMILES)	outcome
O=C(O)C1Nc2c(O)cc(Cl)c([N+](=O)[O-])c2C2C=CCC12 (stereo unspecified)	inactive
O=C(CN1CCc2ccccc21)NC(=O)NCc1ccccc1	inactive
CCN1/C(=C\c2ccc3ccccc3[n+]2CC)Sc2cc(C)ccc21	inactive
CCN1/C(=C/C=C/c2sc3ccccc3[n+]2CC)Sc2ccccc21	inactive
O=C(CCS(=O)(=O)c1ccc(Br)cc1)NC1CCCC1	inactive
CCN1/C(=C/C(C)=C/c2sc3ccccc3[n+]2CC)Sc2ccccc21	inactive
CCN1/C(=C/c2ccc3cccc(C)c3[n+]2CC)Sc2ccccc21	inactive
Cc1oc(-c2ccc(Cl)cc2)nc1CN1CCCC(C(=O)NCc2cccnc2)C1 (stereo unspecified)	inactive
Cc1ccc(C(=O)Nc2cccc(C(=O)NCc3ccco3)c2)cc1	inactive
COc1ccc2nc(SCC(=O)Nc3ccc4c(c3)OCCO4)[nH]c2c1	inactive
COCCNC(=O)C/C(C)=N/NC(=O)C(=O)NC1CCCCC1	inactive
O=C(CCS(=O)(=O)c1ccc(Br)cc1)NCc1ccco1	inactive
COc1ccccc1-[n+]1c(C)cc(/C=C2\Sc3ccccc3N2C)cc1C	inactive
Cc1cccc(N2CCN(C(=O)CCS(=O)(=O)c3ccc(Br)cc3)CC2C)c1 (stereo unspecified)	inactive
COc1cc(/C=C2\CCc3c2nc2ccccc2c3C(=O)O)cc(OC)c1OC	inactive
